# A selection: hits, their analogues and other compounds. The true share with any hit is near 0.81%.
# IDE cell inh: inhibitors of human insulin-degrading enzyme in cells | P14735 | HEK cells, FAbetaB cleavage, fluorescence polarization | inhibition, % at 5.59 µM | 320,000 tested, 0.41% active;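 active = percent inhibition above the average of all tested compounds plus 3 SD, set per screening campaign, cut at about 16% in these data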;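 note: IDE supplied by intact live HEK cells; FP after avidin binding of uncleaved biotin substrate so inhibition keeps polarization high; 0% = DMSO wells and 100% = 60 µM reference IDE inhibitor Ii1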
# IDE act: activators of human insulin-degrading enzyme in cells | P14735 | HEK cells, FAbeta-B cleavage, fluorescence polarization; 0% vehicle, 100% cell-free pure enzyme wells | activation, % at 5.96 µM | 340,000 tested, 0.073% active | AID 493087;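 active = activation above the mean of all tested compounds plus 3 SD, set per screening campaign, cut at about 17% in these data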
# RTF Ca sens inh: cardiac RTF calcium desensitization | P19429+P45379 | IANBD-labeled cardiac RTF, Ca2+ fluorescence | inhibition, % at 7.15 µM | 340,000 tested, 0.12% active;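 active = inhibition above the mean inhibition of all tested compounds plus 3 SD, cut at about 17% in these data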;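 note: assay run at fixed EC70 calcium of 1.6 mM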
# C-LANA FP: KSHV C-LANA DNA binding inhibition; MBP-C-LANA/FAM-LBS DNA binding, fluorescence polarization; inhibition, % at 9 µM; 340,000 tested, 0.078% active; AID 504423;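 active = highest replicate inhibition at or above 60% at 9 µM, even if other replicates fall short; inactive = all replicates below 60% inhibition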;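 note: 0% = neutral control wells and 100% = 4 µM acridine orange control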
# RTF Ca sens act: cardiac RTF calcium sensitization | P19429+P45379 | IANBD-labeled TnC RTF fluorescence at EC20 calcium; 0% EC20 calcium, 100% full calcium | activation, % at 7.2 µM | 340,000 tested, 0.24% active;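 active = activation above the mean over all tested compounds plus 3 SD, cut at about 30% in these data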;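 note: rise in fluorescence read as greater calcium sensitivity of cardiac thin filaments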
# Keap1-Nrf2 PPI: Keap1-Nrf2 (human) interaction inhibition; Q14145; Keap1 Kelch-Nrf2 peptide fluorescence polarization, 1536-well; inhibition, % at 9.4 µM; 340,000 tested, 0.15% active; in the data active = inhibition above about 12%; inconclusive = no clear call, values can overlap the other calls; inactive = below about 7.3%;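 note: human Keap1 Kelch domain with fluorescein labeled Nrf2 9mer peptide probe; 0% = neutral control wells and 100% = peptide positive control; higher means more block of Keap1 binding to Nrf2 peptide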
# Target sequence (Q14145 whole entry, looked up, the tested form may be a part): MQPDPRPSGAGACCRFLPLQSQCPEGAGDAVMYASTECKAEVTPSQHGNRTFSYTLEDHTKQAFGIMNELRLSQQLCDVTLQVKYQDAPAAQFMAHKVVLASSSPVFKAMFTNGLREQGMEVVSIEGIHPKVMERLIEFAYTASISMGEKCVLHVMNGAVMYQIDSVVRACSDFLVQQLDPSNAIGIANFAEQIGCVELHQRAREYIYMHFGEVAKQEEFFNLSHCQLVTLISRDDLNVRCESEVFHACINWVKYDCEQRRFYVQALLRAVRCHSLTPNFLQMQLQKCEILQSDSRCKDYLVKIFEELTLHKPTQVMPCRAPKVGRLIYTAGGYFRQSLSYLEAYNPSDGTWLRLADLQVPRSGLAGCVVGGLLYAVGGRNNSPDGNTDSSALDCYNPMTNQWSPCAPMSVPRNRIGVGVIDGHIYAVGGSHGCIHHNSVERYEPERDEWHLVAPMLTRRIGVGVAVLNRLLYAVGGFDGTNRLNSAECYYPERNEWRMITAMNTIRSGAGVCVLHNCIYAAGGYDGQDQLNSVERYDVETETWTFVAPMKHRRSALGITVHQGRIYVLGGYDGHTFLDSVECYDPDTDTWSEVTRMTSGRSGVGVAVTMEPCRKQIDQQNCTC
# * = called active by the depositor; ? = inconclusive; . = no result given; ! = a repeat was not active.
SMILES,IDE cell inh,IDE act,RTF Ca sens inh,C-LANA FP,RTF Ca sens act,Keap1-Nrf2 PPI
COC(=O)C1=C(C)N(Cc2ccccc2)C(=NCc2ccccc2)N[C@H]1c1cccc(C(F)(F)F)c1,6,22*,1,-2,13,5
O=C(c1ccccc1)N1CCN(c2ccc([N+](=O)[O-])c(NCc3cccnc3)c2)CC1,-5,20*,2,2,3,2
O=C(CC1Sc2ccccc2NC1=O)Nc1cccnc1 (stereo not drawn),0,3,-2,1,0,2
CCCCc1ccc(NC(=O)CN(C)CC(=O)Nc2ccccc2Cl)cc1,0,6,0,-1,-3,-2
COC(CNC(=O)CNC(=S)N(Cc1ccccc1)Cc1cccnc1)OC,10,0,-9,-3,2,-7
CC(C)(CNC(=O)c1cc([N+](=O)[O-])ccc1N1CCC(Cc2ccccc2)CC1)N1CCOCC1,-5,-6,1,2,2,-6
Cn1cc(/C=C2\SC(=S)N(NC(=O)c3ccccc3Cl)C2=O)c2ccccc21,11,-21,-148,0,74*,-7
COCc1cc([C@@H]2C[C@H]3CN(c4ccccc4)C(=O)[C@]34CCCN24)ccc1OC,2,6,-8,-2,-2,-5
NNc1nnc2c3cc(F)ccc3n(Cc3ccccc3)c2n1,0,2,-11,62*,5,-1
O=C(Nc1ccccc1)c1ccc(NCCc2ccccc2)c([N+](=O)[O-])c1,1,6,-5,-2,96*,4
Cc1ccccc1SCC(=O)N1CCN(c2ccc(C(F)(F)F)cn2)CC1,7,-4,3,4,-8,-1
C#CCOCCOCCOCCNc1nc(N2CCN(C(=O)CCCCCCCCCCNC(=O)[C@H](CO)n3cc(CCCSC)nn3)CC2)nc(N2CCN(C(=O)CCCCCCCCCCNC(=O)[C@H](CCCN=C(N)N)n3cc(C[C@@H](C)CC)nn3)CC2)n1,-2,55*,1,2,0,-2
CN(CC(=O)NC1CCCCCC1)S(=O)(=O)c1cnc[nH]1,8,1,2,0,-3,-1
O=C1CCC(C(=O)N2CCCC(Nc3ccc(F)cc3)C2)=NN1 (stereo not drawn),5,-3,-4,3,-4,1
CN(C)CCNc1ncnc2c1sc1nc(-c3ccccc3)c3c(c12)CCCC3,1,32*,1,-8,9,-15
O=C(COC(=O)CN1CCSC1=O)Nc1ccc(F)cc1Cl,1,-1,-13,0,-3,-6
COc1ccc(CCNC(=O)c2coc3ccccc3c2=O)cc1OC,8,-2,-11,2,5,-5
CCCOc1ccc(-c2c(C(=O)N/N=C/c3ccc(OC)cc3)nnn2-c2nonc2N)cc1,12,-8,-1,-2,1,5
COc1ccccc1CNC(=O)CN1C(=O)COc2ccc(S(=O)(=O)NC3CCCC3)cc21,-2,6,-4,1,-6,-1
CN1CCC(N(CCc2ccccc2)C(=O)CCC(=O)O)CC1,3,-2,-8,-4,35*,-3
CCCc1nnc(NC(=O)CCC(=O)N2CCN(C3c4ccccc4-c4ccccc43)CC2)s1,-1,3,-11,-1,9,-2
COc1ccc2[nH]c3c(c2c1)CCNC3c1ccc([N+](=O)[O-])o1 (stereo not drawn),-1,2,-32,22,33*,6
Cc1ccc(S(=O)(=O)CCC(=O)NC2CCCC2)cc1,6,-1,-1,1,-2,-3
COc1ccccc1-n1nnnc1SCC(=O)NCC1(N2CCCCC2)CCCCC1,.,7,-4,0,-3,-1
CCOC(=O)/C(=N\Nc1ccc(C(C)=O)cc1)c1csc(Nc2ccccc2)n1,7,0,-126,4,131*,-6
COc1ccc(C2C(C#N)=C(N)SC(N)=C2C#N)cc1OC,13,-15,-59,20,36*,-55
CC(NC(=O)COC(=O)c1ccc([N+](=O)[O-])o1)c1ccccc1 (stereo not drawn),8,6,0,108*,4,0
Cc1oc2cc3oc(=O)c(CCC(=O)NCCCn4ccnc4)c(C)c3cc2c1C,16,-16,-10,2,-2,0
CCN(CC)CCOc1nc(C)nc2c1oc1ccccc12,-4,0,-6,0,5,-3
